Compounds with a hit are over-represented: about 17% of the library has one in this group of screens.
ClpP mod: qHTS Assay for Activators of ClpP; ATP-dependent Clp protease proteolytic subunit (Bacillus subtilis (strain 168)), P80244; purified B. subtilis ClpP, FRET peptide cleavage, 20 min; Potency, µM (titrated, usually from 57.5 µM), for inactives: top-dose activity change, negative = active; actives 1.9% (n = 340,000); AID 651965, 2013; active means well fitted falling curve with a large enough effect; inconclusive means small, poorly fitted or top-dose-only effect; inactive means no such curve, though single readings can be large or run the other way; further: the source files actives as falling curves though it sought activators and does not explain the sign; nearly all actives have a fitted effect of over 65% in size
Target sequence (P80244 whole entry, looked up): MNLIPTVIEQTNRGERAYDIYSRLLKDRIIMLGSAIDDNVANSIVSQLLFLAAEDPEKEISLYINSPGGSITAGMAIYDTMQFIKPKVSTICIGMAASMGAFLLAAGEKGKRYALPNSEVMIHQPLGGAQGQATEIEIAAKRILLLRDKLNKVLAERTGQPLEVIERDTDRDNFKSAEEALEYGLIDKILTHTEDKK
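Buffer: 100 mM Tris/HCl pH8, 100 mM KCl, 0.05% low protease BSA, 2.5% glycerol, 0.01% Tween-20. ClpP 10 microg/mL final; 20 min RT; delta FRET normalized to ADEP and DMSO controls.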
TDP1 cell CPT: DT40-hTDP1 cell growth loss with CPT; Potency, µM (top dose mostly 46.2 µM), inactives show at the highest dose activity change, negative = growth inhibition, usual class: inhibitors; actives 12% (n = 420,000); chicken DT40 Tdp1-/-;hTDP1 cells + 20 nM CPT, ATP luminescence, 48 h; further: on the % scale 0 is the no-effect control and ±100 the full control effect; nearly all actives have a fitted effect of over 55% in size
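Chicken DT40 Tdp1-/- cells complemented with human TDP1, 400 cells/well, exposed to compounds plus 20 nM camptothecin for at least 48 h at 37 C; viability read as ATP content by CellTiter-Glo luminescence.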
TDP1 cell noCPT: qHTS for Inhibitors of human tyrosyl-DNA phosphodiesterase 1 (TDP1): qHTS in cells in absence of CPT; DT40 Tdp1-/- hTDP1 cells, no CPT, ATP luminescence, 48 h; Potency, µM (titrated, usually from 46.2 µM), for the others: at the highest dose activity change, negative = growth inhibition, usual class: inhibitors; actives 15% (n = 420,000); AID 686978, 2013; further: on the % scale 0 is the no-effect control and ±100 the full control effect; nearly all actives have a fitted effect of over 55% in size
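Chicken DT40 Tdp1-/- cells stably complemented with human TDP1 were seeded at 400 cells/well with DMSO in place of 20 nM camptothecin. After compound pinning, cells grew at least 48 hr at 37 °C; viability read by CellTiter-Glo luminescence.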
TDP1 block: inhibitors of human tyrosyl-DNA phosphodiesterase TDP1; Q9NUW8; recombinant TDP1, AlphaScreen DNA substrate cleavage; Potency, µM (top dose mostly 130 µM), without a hit: at the top dose activity change, negative = inhibition, usual class: inhibitors; actives 0.28% (n = 350,000); further: on the % scale 0 is the no-effect control and ±100 the full control effect; nearly all actives have a fitted effect of over 40% in size
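Recombinant human Tdp1 (E. coli-expressed, 1 nM final) preincubated with compounds 15 min at room temperature, then 5'-biotin/3'-phosphotyrosine-FITC DNA substrate (15 nM final) added for 5 min. AlphaScreen beads (10 ug/ml final) added 10 min; cleavage lowers signal.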
* marks the source's active call; other numbers are inactive results; ? = inconclusive; / = no result shown; ! = a repeat was not active; [ ] = dose if it differs, or a comment. Unless noted, the call rests on the fitted dose curve; in most records, active means well fitted curve in the direction sought with a large enough effect; inconclusive means small, poorly fitted or top-dose-only effect, or another doubt; inactive means no such curve, though single readings can be large; an effect the other way counts as inactive or inconclusive. Potency means the concentration at half of the fitted maximal effect.

SMILES	ClpP mod	TDP1 cell CPT	TDP1 cell noCPT	TDP1 block
Cc1c(O)ccc2c1OC(C)(C)CC2	-8%	5.6µM*	4µM*	/
CSc1ccccc1C(=O)NC1CCCc2ccccc21 (stereo unspecified)	/	?	?	-3%
COc1ccc(CCNC(=S)Nc2ccc(OC)cc2)cc1	2%	?	?	8%
CCOc1cc(N2CCOCC2)c(OCC)cc1NC(=O)c1cnccn1	1%	21µM*	23µM*	4%
O=C(N1CCN=C1SCc1cccnc1)C12CC3CC(CC(C3)C1)C2	-1%	?	15µM*	-1%
COc1cc2nc(N3CCN(C)CC3)nc(NC3CC3)c2cc1OC	4%	11µM*	10µM*	/
CCOC(=O)Cn1c(=O)c2c(nc(Br)n2Cc2ccccc2Cl)n(C)c1=O	-2%	18µM*	23µM*	1%
O=C(Nc1ccc2ccccc2c1)C(c1ccc(C(F)(F)F)cc1)n1c(=O)c(-c2cc3ccccc3[nH]2)nc2ccccc21 (stereo unspecified)	26%	?	?	/
CSCc1c(C(=O)Nc2ccccc2N2CCOCC2)oc2ccccc12	?	16µM*	7.3µM*	2%
O=C(NCC(O)c1ccc2ccccc2c1)c1c(F)cccc1F (stereo unspecified)	0%	-11%	-3%	/
COc1ccc(C(=O)C2CCCN(Cc3ccc4nonc4c3)C2)cc1OC (stereo unspecified)	-1%	-19%	-18%	2%
O=C(Nc1ccccc1C(=O)NCc1cccnc1)c1ccccc1F	2%	-5%	23%	1%
Cc1coc2cc3oc(=O)c(CCC(=O)NCCN4CCOCC4)c(C)c3cc12	5%	?	?	/
Cc1cc(NC(=O)CN2C(=O)CSc3ccc(S(=O)(=O)N(C)C)cc32)ccc1Br	-2%	?	21µM*	-3%
COc1cc(NC(=O)c2cccc(S(=O)(=O)N3CCCCC3)c2)cc(OC)c1OC	-2%	23µM*	?	0%
Cc1ccc(NC(=O)NCc2ccncc2)cc1Cl	/	3%	-19%	2%
Cc1nn(-c2ccc(F)cc2)c(-n2cccc2)c1C(=O)NCCCN1CCN(c2cccc(Cl)c2)CC1	-4%	/	/	8%
COC(=O)NC(CC(C)=O)c1cccc(C(F)(F)F)c1 (stereo unspecified)	/	/	/	-3%[21 µM]
CCS(=O)c1ccccc1C(=O)OC(C)C(=O)Nc1ccc(S(=O)(=O)N2CCCC2)cc1 (stereo unspecified)	1%	13µM*	?	/
COc1ccc(-c2noc(N3CCC(C(=O)Nc4ccc(OC)cc4OC)CC3)n2)cc1	1%	?	?	/
CC1(C)OCC([C@H](O)C2=CCCCC2=O)CO1	/	/	/	-2%
COc1ccc(NC(=O)NC2COc3ccccc3C2)c(OC)c1 (stereo unspecified)	1%	-11%	-5%	5%
COc1cc(/C=N/NC(=O)c2cccnc2)ccc1OC(=O)c1ccc([N+](=O)[O-])cc1	-4%	-19%	-1%	45µM*
CC(Oc1ccccc1)C(=O)N1CCN(S(=O)(=O)c2ccc(OC(F)(F)F)cc2)CC1 (stereo unspecified)	2%	18µM*	?	/
COc1cccc(C=O)c1OCCN1C(=O)c2ccccc2C1=O	-2%	-25%	-20%	/
SMILES	ClpP mod	TDP1 cell CPT	TDP1 cell noCPT	TDP1 block
OCc1c[nH]c2ccccc12	-8%	17µM*!	39µM*!	2%
O=C(CCc1ccccc1)NC1CC(=O)N(c2ccccc2)C1 (stereo unspecified)	1%	-16%	23%	0%
CCOC(=O)c1cnn(-c2nc(-c3ccc(F)cc3)cs2)c1C(F)(F)F	32µM*	-2%	-18%	-11%
CCN(CC(=O)Nc1ccccc1OC)CC(=O)Nc1c(Cl)ccc(C)c1Cl	1%	?	15µM*	3%
O=C(NCC1CCCO1)c1cc2ccccc2o1 (stereo unspecified)	-8%	-13%	13%	3%
COc1ccc(Cl)cc1C(=O)Nc1ccccc1N1CCN(C(=O)C(C)C)CC1	6%	29µM*	18µM*	-2%
FC(F)(F)c1cnc(NNC(=S)Nc2ccc(Cl)cc2)c(Cl)c1	1%	10µM*	13µM*	9%
Cc1ccc(C(=O)C(C)CN2CCCCC2)cc1 (stereo unspecified)	/	?	?	-15%[56.1 µM]
O=[N+]([O-])c1cc(S(=O)(=O)C(F)(F)F)ccc1Sc1nc2ccccc2[nH]1	25µM*	7.3µM*	7.3µM*	6%
S=C(Nc1ccccc1Cl)N(Cc1ccccc1)Cc1cccnc1	/	14%	16µM*	5%
COC(=O)CCC(=O)Nc1cccc([N+](=O)[O-])c1	0%	2%	3%	-5%
O=C(NNc1nc(-c2ccc(Cl)cc2)cs1)c1ccco1	-1%	18µM*	10µM*	5%
Cc1cccc(C)c1NC(=O)C(c1ccccc1F)n1c(=O)c(-c2ccccc2)nc2ccccc21 (stereo unspecified)	?	?	21µM*	/
CC1=NN(c2ccccc2)C(=O)/C1=C\c1cc(C)n(-c2ccccc2)c1C	1%	?	23µM*	3%
N#C/C(=C/c1ccco1)C(N)=S	/	?	-57%	/
NC(Cc1ccccc1)c1csc(Nc2ccc(C(=O)c3ccccc3)cc2)n1 (stereo unspecified)	-5%	15µM*	8.2µM*	/
CCCOc1ccc2ccccc2c1/C=N/n1c(C)nnc1-n1nc(C)cc1C	-3%	3.3µM*	3.3µM*	1%
CN(CC(=O)Nc1c(Cl)cccc1Cl)C(=O)C1CCN(C(=O)Nc2ccccc2)CC1	-6%	3%	-14%	/
CC1(C(=O)NC2CCCCC2)Cc2ccccc2C(=O)N1Cc1ccccc1Cl (stereo unspecified)	32µM*	?	?	0%
CCN(CC)CCNC(=O)c1ccc(-n2c(-c3ccccc3)cc3c2CCCC3)cc1	-4%	?	?	3%
COc1ccc(C2OC3C(CO)OC(n4cnc5c(=O)[nH]c(N)nc54)C3O2)cc1 (stereo unspecified)	/	0%	0%	8%[56.1 µM]
COc1ccc(Cn2ncc3c4sc(C)cc4n(C)c3c2=O)cc1F	/	/	/	-3%
COc1ccc(-c2csc(NCc3ccco3)n2)cc1	-2%	?	-18%	7%
O=C(C1CC(=O)N(C2CCCCC2)C1)N1CCN(c2cccc(C(F)(F)F)c2)CC1 (stereo unspecified)	-2%	16µM*	?	1%
COc1ccc(N2CCN(CCCNC(=O)c3ccc(CS(=O)(=O)c4ccc(Cl)cc4)o3)CC2)cc1	-5%	?	21µM*	6%
Cc1cc(C)c2c(=O)n(CC(=O)NC3CCCC3)sc2n1	-8%	2.9µM*	4.1µM*	/
Cc1cc(C(=O)N[C@H](c2ccccc2)[C@@]2(C)C[C@@H]2[C@@H](C)C(=O)Nc2ccc3ccccc3c2)no1	-1%	?	26µM*	4%
O=C(Nc1cccc(NC(=O)c2c(F)cccc2F)n1)c1c(F)cccc1F	-2%	-9%	?	/

Screening data deposited in PubChem BioAssay by National Center for Advancing Translational Sciences (NCATS).
